Consider five compounds from PubChem BioAssay.

Activity calls are given as the source filed them.

Assay [1] deals with Human papillomavirus type 1a protein E7 (residues 44-93). The assay is described as follows: HPV1a E7 fragment binders on microarrays, primary screen, biochemical, small-molecule microarray, residues 44-93, 635 nm fluorescence (AID 1108).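 Further: E7 fragment applied at 1 µg/mL in TBST for 1 h at 4 C; score combines spot fluorescence with its signal to noise ratio.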 The conditions noted are these: small-molecule microarray binding, fluorescence 635 nm; higher = more signal.
A short description of assay [2]: modulators of HCV replicon luciferase signal, primary screen, HCV replication inhibitor project, Huh7 cells, luciferase reporter (AID 1109).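 Further: huh7 hepatoma cells harbouring a luciferase neomycin HCV replicon reporter; luciferase luminescence as measure of HCV replicon replication; test concentration not given here.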 The conditions noted are these: 48 h, higher = more signal. Background: A replicon is a self-replicating genome or part of one, used to study replication in cells.
Assay [3] addresses Left-right determination factor 2 (Homo sapiens) (UniProt O00292). Description: LEFTY2 binders on small-molecule microarrays, primary screen, biochemical, small-molecule microarray, 635 nm fluorescence scan (AID 1110). The conditions noted are these: LEFTY2 binding, higher = more signal.
Assay [4] concerns the target Calmodulin-1 (Homo sapiens) (UniProt P0DP23). The assay is described as follows: CALM1 binders on microarrays, EGTA buffer, profiling panel, biochemical, small-molecule microarray, Cy5-labelled CALM1 (AID 1111).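 Further: labelled calmodulin applied in Tris saline Tween buffer holding calcium plus EGTA and DTT.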 The conditions noted are these: Cy5-CALM1 binding fluorescence, higher = more signal.
The target is the same in assay [5]. Description: calcium-bound CALM1 binders on microarrays, profiling panel, artefact control for SMM control-protein annotation, biochemical, small-molecule microarray, Cy5-labelled CALM1, plus calcium (AID 1112).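 Further: score merges spot fluorescence with signal to noise from triplicate slides.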 The conditions noted are these: Cy5-CALM1 binding fluorescence, higher = more signal.
The nature of assay [6]: small-molecule microarray binders of probe aWnt5a, primary screen, biochemical, biotinylated probe, 635/667 nm fluorescence (AID 1113).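 Further: score merges 667 nm fluorescence intensity with signal-to-noise per printed feature.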 The conditions noted are these: higher = more signal.
A short description of assay [7]: small-molecule microarray binders of probe aShh, primary screen, biochemical, biotinylated probe, 635/667 nm fluorescence (AID 1114).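 Further: probe is biotin-labelled aShh protein from a stem cell growth factor screen; measures binding of labelled protein to compounds printed on the slide; score merges feature fluorescence at 667 nm with signal-to-noise.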 The conditions noted are these: higher = more signal.
A short description of assay [8]: small-molecule microarray binders of probe aNog, primary screen, biochemical, biotinylated probe, 635/667 nm fluorescence (AID 1115).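 Further: probe is biotinylated aNog protein used at 0.15 µg/mL for 1 h at 4 C; z-score combines 667 nm fluorescence of each spot with its signal to noise.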 The conditions noted are these: higher = more signal.
Assay [9] concerns the target Torsin-1A-interacting protein 1 (Homo sapiens) (UniProt Q5JTV8). The assay is described as follows: LAP1 binders from COS7 cell lysate, primary screen, small-molecule microarray, 635/667 nm fluorescence (AID 1116). The conditions noted are these: COS7-hLAP1 lysate binding, 635 nm fluorescence, higher = more signal.
The target in assay [10] is Alpha-bungarotoxin (Bungarus multicinctus) (UniProt P60615). The assay is described as follows: alpha-bungarotoxin binders on microarray, profiling panel, artefact control for SMM control protein annotation, biochemical, small-molecule microarray, Alexa647 label, 635/667 nm fluorescence (AID 1117). The conditions noted are these: alpha-BTX-A647 binding fluorescence, higher = more signal.
Sequence of Alpha-bungarotoxin (Bungarus multicinctus) (P60615 whole entry, looked up): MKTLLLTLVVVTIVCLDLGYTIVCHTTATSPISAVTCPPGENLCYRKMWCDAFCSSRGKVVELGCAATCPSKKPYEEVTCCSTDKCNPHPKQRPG

The target of a further assay is Albumin (Bos taurus) (UniProt P02769). Description: bovine serum albumin binders on microarray, profiling panel, artefact control for SMM control protein annotation, biochemical, small-molecule microarray, Alexa647 label, 635/667 nm fluorescence (AID 1118).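 Further: score merges 667 nm emission intensity and signal-to-noise per printed compound spot.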 The conditions noted are these: BSA-A647 binding, fluorescence 635 nm, higher = more signal.
Sequence of Albumin (Bos taurus) (P02769 whole entry, looked up): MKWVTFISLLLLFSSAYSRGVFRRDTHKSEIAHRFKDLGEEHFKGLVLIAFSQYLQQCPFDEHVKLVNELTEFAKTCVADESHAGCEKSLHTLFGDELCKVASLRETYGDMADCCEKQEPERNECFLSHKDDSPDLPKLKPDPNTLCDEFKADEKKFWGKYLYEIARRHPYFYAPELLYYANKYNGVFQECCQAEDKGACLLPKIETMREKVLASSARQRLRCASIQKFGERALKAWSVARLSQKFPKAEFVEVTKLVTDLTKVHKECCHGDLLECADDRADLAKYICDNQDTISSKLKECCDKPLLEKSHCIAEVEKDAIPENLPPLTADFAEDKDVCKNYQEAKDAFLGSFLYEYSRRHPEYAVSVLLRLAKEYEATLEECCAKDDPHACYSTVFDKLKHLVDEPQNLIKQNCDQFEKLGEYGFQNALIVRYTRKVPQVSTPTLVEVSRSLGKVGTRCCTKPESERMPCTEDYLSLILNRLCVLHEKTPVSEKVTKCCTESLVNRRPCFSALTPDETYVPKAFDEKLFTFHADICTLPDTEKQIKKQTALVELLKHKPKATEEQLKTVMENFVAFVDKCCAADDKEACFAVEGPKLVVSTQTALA
Assay [11] in a line: small-molecule microarray binders of probe aXIP, primary screen, biochemical, NeuroSMM set, 635/667 nm fluorescence (AID 1119).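 Further: probe is the protein aXip251-270 applied at 1 µg/mL to compound-printed slides; binding of probe to printed compounds measured as 667 nm fluorescence plus signal to noise.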 The conditions noted are these: higher = more signal, called active from +8 up or from −8 down.
The nature of assay [12]: small-molecule binders of probe aNOTCH3, primary screen, biochemical, small-molecule microarray, 635/667 nm fluorescence (AID 1120).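 Further: probe is a biotin-tagged antibody raised against NOTCH3 rather than NOTCH3 protein; score merges spot fluorescence near 667 nm with spot signal to noise.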 The conditions noted are these: higher = more signal.
A short description of assay [13]: small-molecule binders of probe aNOTCH2, primary screen, biochemical, small-molecule microarray, 635/667 nm fluorescence (AID 1121).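 Further: score merges feature fluorescence read at 667 nm with its signal to noise.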 The conditions noted are these: higher = more signal.
The target in assay [14] is Carbonic anhydrase 2 (Homo sapiens) (UniProt P00918). The assay is described as follows: CAII small-molecule binders, profiling panel, biochemical, small-molecule microarray, Alexa647-labelled CAII (AID 1122). The conditions noted are these: CAII-A647 binding fluorescence, higher = more signal.
Assay [15] can be described thus: COS7 lysate on small-molecule microarray, probe aHis, 635 nm (AID 1123).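 Further: z-score combines 667nm fluorescence intensity with signal-to-noise per printed compound spot.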 The conditions noted are these: COS7 cell lysate, fluorescence, higher = more signal.
Assay [16] in a line: compound binding in COS7 lysate, probe aLAP1, primary screen, cell lysate, small-molecule microarray (AID 1124).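 Further: lysate comes from COS7 cells expressing LAP1 and is applied at 0.3 µg/mL; score merges spot fluorescence near 667 nm with signal-to-noise over triplicate slides.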 The conditions noted are these: probe aLAP1, fluorescence, higher = more signal.
The next assay deals with Sam68 (KHDRBS1). The assay is described as follows: Sam68 small-molecule binders, primary screen, biochemical, small-molecule microarray, 635 nm fluorescence (AID 1125).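 Further: score merges 667 nm channel intensity with signal to noise over triplicate slides.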 The conditions noted are these: small-molecule microarray binding, higher = more signal.
For assay [17], the system named is Chordin-like protein 2 (CHRDL2). The assay is described as follows: CHRDL2 small-molecule binders, primary screen, biochemical, small-molecule microarray, 635 nm fluorescence (AID 1126).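 Further: printed compound slides probed with Chrdl2 protein at 4 µg/mL for 1 h at 4 C; score merges 667 nm emission intensity with signal to noise over three replicate slides.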 The conditions noted are these: small-molecule microarray binding, fluorescence 635 nm; higher = more signal.
Assay [18] concerns the target Concanavalin-A (Canavalia ensiformis) (UniProt P02866). Description: ConA small-molecule binders, primary screen, artefact control for SMM control protein annotation, biochemical, small-molecule microarray, Alexa647 label, 635 nm (AID 1127).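 Further: z combines 667 nm emission intensity with signal-to-noise across three replicate slides.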 The conditions noted are these: ConA-A647 binding fluorescence, higher = more signal.

Sequence of Concanavalin-A (Canavalia ensiformis) (P02866 whole entry, looked up): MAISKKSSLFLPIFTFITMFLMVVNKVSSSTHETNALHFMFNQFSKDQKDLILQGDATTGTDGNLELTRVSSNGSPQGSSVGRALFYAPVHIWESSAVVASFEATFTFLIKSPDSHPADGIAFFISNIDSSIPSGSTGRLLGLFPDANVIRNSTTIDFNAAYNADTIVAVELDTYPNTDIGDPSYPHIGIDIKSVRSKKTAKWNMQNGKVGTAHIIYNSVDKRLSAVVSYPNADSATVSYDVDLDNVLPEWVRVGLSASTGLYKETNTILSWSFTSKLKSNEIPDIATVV
Sequence of Left-right determination factor 2 (Homo sapiens) (O00292 whole entry, looked up): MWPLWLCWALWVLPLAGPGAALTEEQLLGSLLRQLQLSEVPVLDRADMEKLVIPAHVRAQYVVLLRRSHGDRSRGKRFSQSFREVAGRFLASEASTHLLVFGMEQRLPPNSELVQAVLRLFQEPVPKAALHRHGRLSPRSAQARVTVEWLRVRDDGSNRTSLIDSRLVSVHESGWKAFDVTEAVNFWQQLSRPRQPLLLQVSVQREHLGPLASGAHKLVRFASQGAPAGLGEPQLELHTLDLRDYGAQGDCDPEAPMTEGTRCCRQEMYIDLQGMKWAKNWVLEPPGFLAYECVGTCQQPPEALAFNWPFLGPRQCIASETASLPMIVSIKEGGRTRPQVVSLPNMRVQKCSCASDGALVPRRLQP
Sequence of Torsin-1A-interacting protein 1 (Homo sapiens) (Q5JTV8 whole entry, looked up): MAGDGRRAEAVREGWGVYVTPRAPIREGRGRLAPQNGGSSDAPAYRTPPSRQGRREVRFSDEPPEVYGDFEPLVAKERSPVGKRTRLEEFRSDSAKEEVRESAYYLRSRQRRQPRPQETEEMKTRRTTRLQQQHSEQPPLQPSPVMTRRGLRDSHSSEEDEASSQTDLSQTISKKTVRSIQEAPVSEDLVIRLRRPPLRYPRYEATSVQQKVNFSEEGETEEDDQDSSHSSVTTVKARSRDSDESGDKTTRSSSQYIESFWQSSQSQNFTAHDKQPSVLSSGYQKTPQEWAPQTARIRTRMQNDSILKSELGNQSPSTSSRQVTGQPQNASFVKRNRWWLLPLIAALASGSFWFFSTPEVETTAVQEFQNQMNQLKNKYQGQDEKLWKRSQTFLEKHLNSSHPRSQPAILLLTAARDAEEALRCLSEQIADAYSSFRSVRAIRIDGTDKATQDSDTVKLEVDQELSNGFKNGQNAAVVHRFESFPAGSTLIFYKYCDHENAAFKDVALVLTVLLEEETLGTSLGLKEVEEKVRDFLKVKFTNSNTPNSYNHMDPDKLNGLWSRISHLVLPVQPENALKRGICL

As for `COc1ccc([Si](C)(C)[C@H]2[C@H](CCO)O[C@@]3(C(=O)N(Cc4ccccc4)c4ccc(N5C(=O)c6ccccc6Oc6ccccc65)cc43)[C@@H]2C)cc1`, the composite z-score in assay [1] was 0.647; in assay [3] it was -0.358; in assay [4], 0.425; in assay [5], 0.773; in assay [6], 0.0431; in assay [7], 0.213. The composite z-score in [8] was 0.195; in [9], 0.323; in [10] it was 0.178; with Albumin (Bos taurus) it was 0.467; in [12], -0.0984; in assay [13], -0.106. The composite z-score in assay [14] was found to be 0.532; in assay [15], 1.47; in assay [16], 0.62; in the assay on Sam68 (KHDRBS1) it was 0.442; in assay [17], 0.214; in [18], 0.823. The compound further had a z-score in assay [2] of -4.49. For the same compound, in assay [11], the composite Z-score was -0.216 (inactive).

With `COc1cc(NN2C(C(O)c3ccccc3)C=CC3C(=O)N(C)C(=O)C32)cc(OC)c1OC` (stereo not given), the composite z-score in assay [1] was 1.35; in assay [3] it was 0.222; in [4], 0.533; in [5], -0.171; in assay [6], 0.0437; in assay [7], 0.151. Besides, the composite z-score in assay [8] is 0.521; in assay [9], 0.891; in [10], 0.544; in the assay with Albumin (Bos taurus) it was 0.566; in [12], 0.12; in assay [13] it was -0.0817. In addition, the composite z-score in assay [14] is 0.781; in [15], 1.73; in assay [16], 0.481; with Sam68 (KHDRBS1), 1.3; in [17], -0.179; in assay [18], 0.659. This compound returned a z-score in [2] of -0.928. Also, the composite Z-score in assay [11] was 1.13 (inactive).

`Nc1cc(Br)ccc1C(=O)O`: the composite z-score is -0.0633 in assay [1]; 0.285 in [3]; 0.955 in assay [4]; 0.885 in assay [5]; -0.0045 in [6]; -0.0626 in assay [7]. Moreover, the composite z-score in assay [8] was 0.0558; in assay [9] it was 0.0546; in assay [10], 1.39; in the assay with Albumin (Bos taurus) it was 0.235; in assay [12], 0.0026; in assay [13], -0.117. Moreover, the composite z-score in [14] was 0.18; in [15] it was -0.12; in assay [16], -0.0137; in the assay with Sam68 (KHDRBS1), 0.213; in [17], -0.079; in assay [18], 0.713. Besides, the z-score in [2] was -0.518. Besides, the composite Z-score in assay [11] is 2.13 (inactive).

On to `CN(C)CCCCCCNC(=O)[C@@H]1C[C@@H]2C(=O)N[C@@H](CCCCN)C(=O)N2[C@@H]1c1ccc(O)cc1`, for which the composite z-score in assay [1] amounted to 1.53; in assay [3], 1.62; in [4], 2.11; in assay [5] it was 0.347; in assay [6], 1.28; in assay [7], 2.47. In addition, the composite z-score in [8] is 1.96; in [9] it was 4.63; in assay [10], 3.03; with Albumin (Bos taurus), 0.73; in assay [12], 2.14; in [13], 0.999. In addition, the composite z-score in assay [14] was found to be 0.74; in assay [15], 3.41; in assay [16], 0.611; in the assay with Sam68 (KHDRBS1), 1.32; in [17], 1.36; in [18] it was 1.24. Further, in assay [2], the z-score is 0.805. Besides, the composite Z-score in assay [11] was 3.97 (inactive).

Turning to `COc1cc2c(cc1O)C(c1cccs1)N(Cc1sc3ccccc3c1Cl)CC2` (stereo not given), the composite z-score in assay [1] was 1.48; in [3], 0.659; in [4], 1.66; in assay [5], 0.334; in assay [6], -0.0345; in assay [7], 0.199. Besides, the composite z-score in [8] was determined as 0.593; in assay [9], 1.33; in assay [10], 1.87; with Albumin (Bos taurus), 0.931; in [12] it was 0.173; in assay [13], 0.0294. In addition, the composite z-score in assay [14] came to 0.587; in [15] it was 2.04; in assay [16], 1.17; in the assay on Sam68 (KHDRBS1) it was 1.3; in [17], 0.613; in assay [18], 1.07. In assay [2], this compound showed a z-score of -1.7. Moreover, in assay [11], the composite Z-score is -0.818 (inactive).
